# Source: the supplement of paper PMC10849652
# Targets with a hit are over-represented here; the source holds about 7,900 in all. About 0.6% of all pairs of compound and target were hits. Unmarked numbers belong to inactive results.
# Key:
# Assay in all cases: log2 fold change, soluble protein after heating vs DMSO (PISA); higher = thermal stabilisation; K562 cells, 10 uM, 30 min; active = over 0.2 and 3.5 SD of the protein, either way, in both replicates (recomputed)
# [1] = compound: C1=CC=C(C=C1)[C@H](COC2=CC3=C(C=C2)NC(=O)N3)NC(=O)C4=CC=CN(C4=O)CC5=CC(=C(C=C5)F)F
# In short: (§1)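 Values are thermal stability changes relative to control samples and are taken from duplicates. They are stated as log2 fold changes. Before quantification by TMTpro 16plex LC-MS/MS with equalised channel sums, K562 cells at 2×10^6 cells/mL were treated with 10 μM compound for 30 min, heated in aliquots for 3 min across 48°C-58°C, pooled, extracted in PBS with 0.5% NP-40 at 4°C, and centrifuged at 21,000xg for 90 min to give the soluble supernatant.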
# [2] = compound: CC1=C(SC2=C1C(=N[C@H](C3=NN=C(N32)C)CC(=O)N)C4=CC=C(C=C4)Cl)C
# In short: as §1
# [3] = compound: CC1=C2C(=CC=C1)N=C(N(C2=O)C3=CC=CC=C3C)CN4C=NC5=C(N=CN=C54)N
# In short: as §1
# [4] = compound: Cc1sc2c(c1C)C(c1ccc(Cl)cc1)=N[C@@H](CC(=O)OC(C)(C)C)c1nnc(C)n1-2
# In short: as §1
# [5] = compound: c1ccc([C@@H]2C[C@H]2NC2CCNCC2)cc1
# In short: as §1
# Sequence of UniProt Q9H2U1 (Q9H2U1 whole entry, looked up): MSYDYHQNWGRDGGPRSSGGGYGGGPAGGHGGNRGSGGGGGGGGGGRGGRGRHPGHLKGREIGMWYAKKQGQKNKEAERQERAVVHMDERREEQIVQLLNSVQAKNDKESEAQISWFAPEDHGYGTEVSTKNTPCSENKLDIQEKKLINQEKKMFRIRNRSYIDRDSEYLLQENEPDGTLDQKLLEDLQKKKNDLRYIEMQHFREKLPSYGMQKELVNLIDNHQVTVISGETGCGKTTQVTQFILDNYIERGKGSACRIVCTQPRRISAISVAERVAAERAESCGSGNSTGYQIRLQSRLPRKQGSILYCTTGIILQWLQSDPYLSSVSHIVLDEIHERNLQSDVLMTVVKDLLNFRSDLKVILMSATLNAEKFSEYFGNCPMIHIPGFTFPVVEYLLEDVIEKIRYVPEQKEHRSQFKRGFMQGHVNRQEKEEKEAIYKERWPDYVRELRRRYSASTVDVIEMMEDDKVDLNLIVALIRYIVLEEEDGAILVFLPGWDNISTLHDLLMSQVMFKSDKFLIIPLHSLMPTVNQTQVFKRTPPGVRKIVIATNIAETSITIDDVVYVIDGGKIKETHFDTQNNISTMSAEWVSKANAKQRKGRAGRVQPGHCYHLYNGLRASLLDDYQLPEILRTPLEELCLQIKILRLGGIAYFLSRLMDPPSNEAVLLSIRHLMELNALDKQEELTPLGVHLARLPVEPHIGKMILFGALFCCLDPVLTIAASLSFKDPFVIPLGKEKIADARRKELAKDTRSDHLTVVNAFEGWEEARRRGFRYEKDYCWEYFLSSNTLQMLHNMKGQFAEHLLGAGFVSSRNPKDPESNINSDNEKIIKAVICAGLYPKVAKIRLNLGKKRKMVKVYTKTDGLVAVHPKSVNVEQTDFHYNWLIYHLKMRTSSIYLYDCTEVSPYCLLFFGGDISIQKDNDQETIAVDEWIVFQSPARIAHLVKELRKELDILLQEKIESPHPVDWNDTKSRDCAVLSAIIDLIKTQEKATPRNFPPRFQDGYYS
# Sequence of UniProt P39880 (P39880 whole entry, looked up): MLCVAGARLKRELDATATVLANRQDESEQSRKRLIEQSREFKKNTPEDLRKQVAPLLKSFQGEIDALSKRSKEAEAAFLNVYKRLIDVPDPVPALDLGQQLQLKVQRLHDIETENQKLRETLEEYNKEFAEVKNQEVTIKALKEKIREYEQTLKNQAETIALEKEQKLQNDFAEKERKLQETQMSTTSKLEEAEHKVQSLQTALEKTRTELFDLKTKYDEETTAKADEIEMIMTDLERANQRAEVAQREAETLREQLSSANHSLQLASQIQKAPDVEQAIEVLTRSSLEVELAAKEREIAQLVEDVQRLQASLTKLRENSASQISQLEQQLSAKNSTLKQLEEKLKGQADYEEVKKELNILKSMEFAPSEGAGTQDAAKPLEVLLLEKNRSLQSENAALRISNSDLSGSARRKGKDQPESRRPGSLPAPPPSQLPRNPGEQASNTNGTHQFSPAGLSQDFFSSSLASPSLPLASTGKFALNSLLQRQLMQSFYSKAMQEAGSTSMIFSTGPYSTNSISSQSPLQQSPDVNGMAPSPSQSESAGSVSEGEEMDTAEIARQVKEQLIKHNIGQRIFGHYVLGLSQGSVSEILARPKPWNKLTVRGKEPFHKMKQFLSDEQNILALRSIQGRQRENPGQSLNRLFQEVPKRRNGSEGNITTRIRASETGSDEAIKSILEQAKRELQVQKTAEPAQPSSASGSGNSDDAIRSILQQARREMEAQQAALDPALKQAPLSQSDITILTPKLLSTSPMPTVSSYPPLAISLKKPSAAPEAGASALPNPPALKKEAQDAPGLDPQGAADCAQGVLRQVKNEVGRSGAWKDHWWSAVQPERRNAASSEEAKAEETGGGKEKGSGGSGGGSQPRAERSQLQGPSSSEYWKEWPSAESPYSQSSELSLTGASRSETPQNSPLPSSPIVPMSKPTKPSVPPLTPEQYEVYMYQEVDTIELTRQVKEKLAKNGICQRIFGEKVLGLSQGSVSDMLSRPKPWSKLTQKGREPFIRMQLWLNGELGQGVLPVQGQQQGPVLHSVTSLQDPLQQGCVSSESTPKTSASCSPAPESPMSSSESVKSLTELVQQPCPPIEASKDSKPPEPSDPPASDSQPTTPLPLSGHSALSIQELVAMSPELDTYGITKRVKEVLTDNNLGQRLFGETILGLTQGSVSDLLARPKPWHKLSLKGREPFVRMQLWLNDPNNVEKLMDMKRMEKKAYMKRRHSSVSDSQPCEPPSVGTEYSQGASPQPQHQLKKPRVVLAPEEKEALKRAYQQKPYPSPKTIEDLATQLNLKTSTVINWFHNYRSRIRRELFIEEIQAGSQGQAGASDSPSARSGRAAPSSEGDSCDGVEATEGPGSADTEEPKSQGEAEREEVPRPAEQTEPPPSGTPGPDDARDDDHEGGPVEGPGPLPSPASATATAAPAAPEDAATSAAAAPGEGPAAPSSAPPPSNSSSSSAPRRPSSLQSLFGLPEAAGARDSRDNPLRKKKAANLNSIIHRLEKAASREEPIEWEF
# Sequence of UniProt Q13948 (Q13948 whole entry, looked up): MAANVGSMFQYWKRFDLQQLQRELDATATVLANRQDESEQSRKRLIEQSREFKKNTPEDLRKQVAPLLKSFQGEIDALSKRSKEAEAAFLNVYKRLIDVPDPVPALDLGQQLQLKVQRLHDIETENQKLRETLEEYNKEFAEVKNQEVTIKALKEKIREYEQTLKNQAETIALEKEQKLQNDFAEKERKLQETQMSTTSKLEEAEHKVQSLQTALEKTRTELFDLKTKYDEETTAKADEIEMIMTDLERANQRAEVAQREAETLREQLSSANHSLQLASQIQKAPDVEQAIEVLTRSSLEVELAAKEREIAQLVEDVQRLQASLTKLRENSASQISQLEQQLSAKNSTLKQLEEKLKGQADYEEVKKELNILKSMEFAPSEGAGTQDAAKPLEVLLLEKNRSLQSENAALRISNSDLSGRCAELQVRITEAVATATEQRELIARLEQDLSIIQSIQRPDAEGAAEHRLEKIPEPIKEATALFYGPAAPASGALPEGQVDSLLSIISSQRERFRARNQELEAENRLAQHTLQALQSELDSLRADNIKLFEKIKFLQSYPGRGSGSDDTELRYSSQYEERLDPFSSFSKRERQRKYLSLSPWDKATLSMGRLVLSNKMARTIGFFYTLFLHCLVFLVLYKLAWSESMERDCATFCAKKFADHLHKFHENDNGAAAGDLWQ
# Sequence of UniProt Q96CS3 (Q96CS3 whole entry, looked up): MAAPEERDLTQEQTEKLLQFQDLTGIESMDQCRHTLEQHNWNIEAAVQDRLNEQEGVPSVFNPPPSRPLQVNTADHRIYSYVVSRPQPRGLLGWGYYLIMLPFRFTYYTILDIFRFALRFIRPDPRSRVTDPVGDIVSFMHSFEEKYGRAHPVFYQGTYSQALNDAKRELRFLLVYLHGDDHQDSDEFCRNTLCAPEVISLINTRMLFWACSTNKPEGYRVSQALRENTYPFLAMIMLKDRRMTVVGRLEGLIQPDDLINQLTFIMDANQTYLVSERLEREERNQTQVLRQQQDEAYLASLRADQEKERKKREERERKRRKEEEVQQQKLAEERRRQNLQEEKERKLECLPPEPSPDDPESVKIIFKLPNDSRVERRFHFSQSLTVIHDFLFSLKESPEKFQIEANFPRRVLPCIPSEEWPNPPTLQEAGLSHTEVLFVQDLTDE
# Sequence of UniProt Q6V1X1 (Q6V1X1 whole entry, looked up): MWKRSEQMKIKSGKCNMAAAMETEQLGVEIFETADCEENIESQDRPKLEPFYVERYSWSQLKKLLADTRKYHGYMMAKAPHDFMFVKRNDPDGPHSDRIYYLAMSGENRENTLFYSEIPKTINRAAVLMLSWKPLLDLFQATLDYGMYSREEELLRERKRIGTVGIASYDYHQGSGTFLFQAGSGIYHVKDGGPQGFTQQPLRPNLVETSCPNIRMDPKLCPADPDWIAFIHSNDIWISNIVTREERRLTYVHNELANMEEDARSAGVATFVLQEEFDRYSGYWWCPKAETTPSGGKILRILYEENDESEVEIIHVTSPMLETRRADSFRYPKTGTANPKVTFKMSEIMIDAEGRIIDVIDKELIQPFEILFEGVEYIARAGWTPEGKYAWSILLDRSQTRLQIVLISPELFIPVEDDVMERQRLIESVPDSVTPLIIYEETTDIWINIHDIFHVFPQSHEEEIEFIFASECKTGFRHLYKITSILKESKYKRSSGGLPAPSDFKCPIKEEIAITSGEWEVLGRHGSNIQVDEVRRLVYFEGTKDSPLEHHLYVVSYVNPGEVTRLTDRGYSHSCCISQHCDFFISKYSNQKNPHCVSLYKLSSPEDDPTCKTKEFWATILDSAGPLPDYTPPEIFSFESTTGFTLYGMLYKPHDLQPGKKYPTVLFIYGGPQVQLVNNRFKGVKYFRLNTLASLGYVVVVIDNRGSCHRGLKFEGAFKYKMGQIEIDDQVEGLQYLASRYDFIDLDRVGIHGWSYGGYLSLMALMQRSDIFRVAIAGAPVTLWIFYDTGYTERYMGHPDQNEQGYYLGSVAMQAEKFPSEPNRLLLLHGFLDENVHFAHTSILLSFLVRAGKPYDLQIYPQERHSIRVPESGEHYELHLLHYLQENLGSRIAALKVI
# Sequence of UniProt Q9NYP7 (Q9NYP7 whole entry, looked up): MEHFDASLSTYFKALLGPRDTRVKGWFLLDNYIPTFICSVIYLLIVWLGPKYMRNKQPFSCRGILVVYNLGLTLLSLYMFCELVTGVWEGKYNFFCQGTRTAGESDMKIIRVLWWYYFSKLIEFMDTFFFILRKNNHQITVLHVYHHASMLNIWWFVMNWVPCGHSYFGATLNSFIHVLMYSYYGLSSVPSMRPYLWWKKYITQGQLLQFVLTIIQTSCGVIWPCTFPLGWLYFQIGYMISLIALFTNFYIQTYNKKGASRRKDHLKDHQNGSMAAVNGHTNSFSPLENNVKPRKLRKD
# Sequence of UniProt Q15369 (Q15369 whole entry, looked up): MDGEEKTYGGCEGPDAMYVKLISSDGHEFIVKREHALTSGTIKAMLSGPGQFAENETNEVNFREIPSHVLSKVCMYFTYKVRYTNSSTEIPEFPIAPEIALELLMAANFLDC
Target,log2 fold change [1],log2 fold change [2],log2 fold change [3],log2 fold change [4],log2 fold change [5]
FAF2 (UniProt Q96CS3),0.002,0.025,0.067,-0.012,-0.017
DHX36 (UniProt Q9H2U1),0.037,-0.087,-0.094,0.091,0.015
ELOVL5 isoform 2 (UniProt Q9NYP7),-0.056,0.021,0.016,-0.074,0.033
CUX1 isoform 3 (UniProt P39880),0,0.025,0.034,-0.009,0.016
ELOC (UniProt Q15369),0.024,0.151,0.132,-0.066,-0.07
CUX1 isoform 2 (UniProt Q13948),-0.067,0.013,0,0,0.023
DPP8 (UniProt Q6V1X1),-0.112,0.029,0.145,-0.033,0.005
DNAJB1 (UniProt M0R128),-0.843 (active),0.006,0.106,0.078,0.061
DNAH5 (UniProt Q8TE73),0.074,0.023,0.08,0.139,0.062
